# From article PMC7862700, “An all-to-all approach to the identification of sequence-specific readers for epigenetic DNA modifications on cytosine”
# Tests used:
# Assay in all cases: DAPPL (digital affinity profiling via proximity ligation, sequencing); 10 mM Tris-HCl pH 7.5, 50 mM NaCl, 1 mM DTT, 4% glycerol, room temperature, 30 min; GST-TFs on glutathione beads, 16-mer random dsDNA library, 0.1% formaldehyde crosslink after washing; high values mean tight binding
# FEV = target: T1, FEV (Homo sapiens, UniProt Q99581 1-238); settings: protein: recombinant; tags: N-terminal GST; dsDNA, one strand shown
# T1 sequence: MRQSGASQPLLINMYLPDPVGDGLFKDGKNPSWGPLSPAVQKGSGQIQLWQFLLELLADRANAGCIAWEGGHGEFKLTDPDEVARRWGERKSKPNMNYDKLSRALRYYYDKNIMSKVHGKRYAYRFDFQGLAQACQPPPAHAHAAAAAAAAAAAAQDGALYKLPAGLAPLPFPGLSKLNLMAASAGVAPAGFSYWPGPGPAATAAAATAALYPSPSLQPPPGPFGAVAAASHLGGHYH
# Summary of the method: (§1)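 A tag-only sample was pooled with DNA-barcoded human transcription factors that had been expressed in yeast as GST fusions and captured on glutathione beads. The pools were incubated for 30 min at room temperature with 200 nmole of a random double-stranded 16-mer DNA library in Tris/NaCl/DTT/glycerol buffer, then washed, crosslinked with 0.1% formaldehyde, proximity-ligated (BsaI/T4 ligase, 1 h, 37 °C), PCR-amplified and sequenced on an Illumina NextSeq500. Binding signal is each hexamer's read frequency for a factor divided by its frequency for the tag-only sample.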
# ETV5 = ETV5 (Homo sapiens, UniProt P41161 1-510); settings: protein: recombinant; tags: N-terminal GST; dsDNA, one strand shown
# ETV5, sequence (P41161 whole entry): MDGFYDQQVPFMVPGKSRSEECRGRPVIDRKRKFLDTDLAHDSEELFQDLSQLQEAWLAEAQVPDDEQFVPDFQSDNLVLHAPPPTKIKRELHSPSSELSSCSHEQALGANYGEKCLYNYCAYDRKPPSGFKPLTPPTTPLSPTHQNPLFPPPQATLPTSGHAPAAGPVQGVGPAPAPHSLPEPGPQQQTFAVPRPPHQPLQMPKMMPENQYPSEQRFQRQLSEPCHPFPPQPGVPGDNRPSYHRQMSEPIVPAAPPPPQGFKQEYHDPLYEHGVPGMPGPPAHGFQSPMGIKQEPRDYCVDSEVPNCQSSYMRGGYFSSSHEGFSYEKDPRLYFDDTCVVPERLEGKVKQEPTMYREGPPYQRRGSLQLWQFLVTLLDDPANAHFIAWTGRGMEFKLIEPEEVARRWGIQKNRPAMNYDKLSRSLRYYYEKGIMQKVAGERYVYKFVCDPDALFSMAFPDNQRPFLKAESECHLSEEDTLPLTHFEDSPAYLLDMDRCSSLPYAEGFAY
# Summary of the method: as §1
# HSF1 = HSF1 (Homo sapiens, UniProt Q00613 1-529); settings: protein: recombinant; tags: N-terminal GST; chain copies: 3; dsDNA, one strand shown
# HSF1, sequence (Q00613 whole entry): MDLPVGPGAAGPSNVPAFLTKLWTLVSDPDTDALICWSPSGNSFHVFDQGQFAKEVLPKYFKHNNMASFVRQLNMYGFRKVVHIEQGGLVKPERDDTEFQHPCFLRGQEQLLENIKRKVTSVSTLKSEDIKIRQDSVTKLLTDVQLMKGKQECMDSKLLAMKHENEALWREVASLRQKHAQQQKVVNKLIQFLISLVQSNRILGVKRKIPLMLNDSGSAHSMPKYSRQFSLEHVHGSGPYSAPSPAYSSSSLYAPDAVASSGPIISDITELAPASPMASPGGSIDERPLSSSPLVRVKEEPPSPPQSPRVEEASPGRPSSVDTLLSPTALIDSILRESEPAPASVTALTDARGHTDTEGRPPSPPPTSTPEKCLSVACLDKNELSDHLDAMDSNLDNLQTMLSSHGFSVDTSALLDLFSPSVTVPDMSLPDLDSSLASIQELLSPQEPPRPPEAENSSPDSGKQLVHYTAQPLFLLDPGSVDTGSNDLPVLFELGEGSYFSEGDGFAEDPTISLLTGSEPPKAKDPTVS
# Summary of the method: as §1
# SPIC = target: T2, SPIC (Homo sapiens, UniProt Q8N5J4 1-248); settings: protein: recombinant; tags: N-terminal GST; dsDNA, one strand shown
# T2 sequence: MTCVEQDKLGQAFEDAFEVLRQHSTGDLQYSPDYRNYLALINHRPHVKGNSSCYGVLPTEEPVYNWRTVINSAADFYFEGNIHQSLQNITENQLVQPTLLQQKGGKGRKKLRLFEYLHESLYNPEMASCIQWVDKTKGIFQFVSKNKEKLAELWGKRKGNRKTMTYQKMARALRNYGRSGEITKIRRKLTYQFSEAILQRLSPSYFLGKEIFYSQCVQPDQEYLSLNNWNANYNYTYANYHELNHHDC
# Summary of the method: as §1
# ELF4 = ELF4 (Homo sapiens, UniProt Q99607 1-663); settings: protein: recombinant; tags: N-terminal GST; dsDNA, one strand shown
# ELF4, sequence (Q99607 whole entry): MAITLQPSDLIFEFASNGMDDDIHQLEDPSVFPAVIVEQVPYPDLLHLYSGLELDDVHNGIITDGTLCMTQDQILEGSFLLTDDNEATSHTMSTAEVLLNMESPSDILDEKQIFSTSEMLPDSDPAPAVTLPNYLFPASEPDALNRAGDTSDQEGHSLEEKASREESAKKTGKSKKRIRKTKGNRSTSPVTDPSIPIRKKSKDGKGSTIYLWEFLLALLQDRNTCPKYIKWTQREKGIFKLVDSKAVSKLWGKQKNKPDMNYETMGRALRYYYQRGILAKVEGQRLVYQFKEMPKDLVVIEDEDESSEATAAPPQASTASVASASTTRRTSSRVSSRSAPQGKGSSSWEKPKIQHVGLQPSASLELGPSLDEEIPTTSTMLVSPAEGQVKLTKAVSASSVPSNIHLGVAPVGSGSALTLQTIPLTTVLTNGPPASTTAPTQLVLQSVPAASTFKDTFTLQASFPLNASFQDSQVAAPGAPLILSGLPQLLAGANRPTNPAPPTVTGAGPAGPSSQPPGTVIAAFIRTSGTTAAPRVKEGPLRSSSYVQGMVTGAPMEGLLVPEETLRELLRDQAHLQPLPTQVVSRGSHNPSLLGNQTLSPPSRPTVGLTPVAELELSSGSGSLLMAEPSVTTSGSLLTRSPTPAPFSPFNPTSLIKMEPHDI
# Summary of the method: as §1
# ELK4 = target: T3, ELK4 (Homo sapiens, UniProt P28324-2 1-405); settings: protein: recombinant; tags: N-terminal GST; dsDNA, one strand shown
# T3 sequence: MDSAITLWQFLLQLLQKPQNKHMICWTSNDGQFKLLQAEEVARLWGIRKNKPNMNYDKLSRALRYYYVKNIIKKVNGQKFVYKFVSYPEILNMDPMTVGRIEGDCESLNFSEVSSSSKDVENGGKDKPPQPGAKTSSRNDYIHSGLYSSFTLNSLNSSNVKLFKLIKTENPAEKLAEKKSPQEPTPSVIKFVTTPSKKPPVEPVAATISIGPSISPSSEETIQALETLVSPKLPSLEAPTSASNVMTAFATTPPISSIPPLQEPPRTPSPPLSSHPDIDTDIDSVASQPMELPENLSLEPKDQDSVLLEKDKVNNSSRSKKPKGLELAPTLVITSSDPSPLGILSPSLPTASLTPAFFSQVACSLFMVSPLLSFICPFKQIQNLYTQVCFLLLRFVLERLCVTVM
# Summary of the method: as §1
# ETV2 = target: T4, ETV2 (Homo sapiens, UniProt O00321 1-342); settings: protein: recombinant; tags: N-terminal GST; dsDNA, one strand shown
# T4 sequence: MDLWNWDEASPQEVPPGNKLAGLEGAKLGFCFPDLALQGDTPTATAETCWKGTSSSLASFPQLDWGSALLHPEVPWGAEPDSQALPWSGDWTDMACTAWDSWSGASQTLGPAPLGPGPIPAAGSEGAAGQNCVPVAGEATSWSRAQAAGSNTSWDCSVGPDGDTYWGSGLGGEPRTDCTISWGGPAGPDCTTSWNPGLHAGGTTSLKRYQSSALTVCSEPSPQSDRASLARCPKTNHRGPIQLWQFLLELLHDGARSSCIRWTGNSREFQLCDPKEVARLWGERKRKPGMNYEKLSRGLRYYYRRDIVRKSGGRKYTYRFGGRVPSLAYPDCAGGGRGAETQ
# Summary of the method: as §1
# ELF3 = target: T5, ELF3 (Homo sapiens, UniProt P78545 1-371); settings: protein: recombinant; tags: N-terminal GST; dsDNA, one strand shown
# T5 sequence: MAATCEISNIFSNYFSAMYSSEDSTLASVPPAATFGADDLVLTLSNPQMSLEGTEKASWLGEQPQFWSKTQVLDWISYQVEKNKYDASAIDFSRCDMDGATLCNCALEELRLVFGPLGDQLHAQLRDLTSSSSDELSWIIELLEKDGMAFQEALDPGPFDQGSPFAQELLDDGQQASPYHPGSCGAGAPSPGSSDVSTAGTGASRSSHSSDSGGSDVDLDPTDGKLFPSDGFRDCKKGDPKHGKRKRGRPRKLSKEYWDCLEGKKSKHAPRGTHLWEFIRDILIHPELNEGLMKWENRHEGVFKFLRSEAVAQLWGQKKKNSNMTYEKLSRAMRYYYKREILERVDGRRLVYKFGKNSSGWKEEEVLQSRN
# Summary of the method: as §1
# CRX = CRX (Homo sapiens, UniProt O43186 1-299); settings: protein: recombinant; tags: N-terminal GST; dsDNA, one strand shown
# CRX, sequence (O43186 whole entry): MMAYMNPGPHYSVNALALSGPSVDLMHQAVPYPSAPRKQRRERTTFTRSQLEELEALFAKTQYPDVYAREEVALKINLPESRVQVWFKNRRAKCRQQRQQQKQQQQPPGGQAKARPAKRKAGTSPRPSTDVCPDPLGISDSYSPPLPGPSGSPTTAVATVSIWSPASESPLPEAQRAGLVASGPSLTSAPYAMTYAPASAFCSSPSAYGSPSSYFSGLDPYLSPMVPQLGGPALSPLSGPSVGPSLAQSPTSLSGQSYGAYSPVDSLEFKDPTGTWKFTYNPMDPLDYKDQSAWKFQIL
# Summary of the method: as §1
# ETV1 = ETV1 (Homo sapiens, UniProt P50549 1-477); settings: protein: recombinant; tags: N-terminal GST; dsDNA, one strand shown
# ETV1, sequence (P50549 whole entry): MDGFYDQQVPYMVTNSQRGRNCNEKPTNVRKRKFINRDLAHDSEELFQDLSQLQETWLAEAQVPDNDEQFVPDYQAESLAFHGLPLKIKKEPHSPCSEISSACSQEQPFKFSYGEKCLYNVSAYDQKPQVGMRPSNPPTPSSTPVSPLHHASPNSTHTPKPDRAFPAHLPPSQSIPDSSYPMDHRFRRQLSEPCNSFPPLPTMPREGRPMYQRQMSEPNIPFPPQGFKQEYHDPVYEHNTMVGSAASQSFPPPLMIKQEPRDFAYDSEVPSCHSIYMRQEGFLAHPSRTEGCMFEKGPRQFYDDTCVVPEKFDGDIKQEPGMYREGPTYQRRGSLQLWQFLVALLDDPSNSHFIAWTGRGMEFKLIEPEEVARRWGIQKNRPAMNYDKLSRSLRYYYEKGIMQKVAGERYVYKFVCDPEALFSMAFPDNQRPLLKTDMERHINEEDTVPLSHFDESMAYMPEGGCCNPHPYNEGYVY
# Summary of the method: as §1
Sequence,binding signal (FEV),binding signal (ETV5),binding signal (HSF1),binding signal (SPIC),binding signal (ELF4),binding signal (ELK4),binding signal (ETV2),binding signal (ELF3),binding signal (CRX),binding signal (ETV1)
AATATA,"1.3 fold enrichment (6-mer frequency, TF over GST control)","1.33 fold enrichment (6-mer frequency, TF over GST control)","1.38 fold enrichment (6-mer frequency, TF over GST control)","1.29 fold enrichment (6-mer frequency, TF over GST control)","1.3 fold enrichment (6-mer frequency, TF over GST control)","1.39 fold enrichment (6-mer frequency, TF over GST control)","1.35 fold enrichment (6-mer frequency, TF over GST control)","1.5 fold enrichment (6-mer frequency, TF over GST control)","1.62 fold enrichment (6-mer frequency, TF over GST control)","1.39 fold enrichment (6-mer frequency, TF over GST control)"
TCTTTT,"1.44 fold enrichment (6-mer frequency, TF over GST control)","1.4 fold enrichment (6-mer frequency, TF over GST control)","1.66 fold enrichment (6-mer frequency, TF over GST control)","1.55 fold enrichment (6-mer frequency, TF over GST control)","1.54 fold enrichment (6-mer frequency, TF over GST control)","1.22 fold enrichment (6-mer frequency, TF over GST control)","1.42 fold enrichment (6-mer frequency, TF over GST control)","1.41 fold enrichment (6-mer frequency, TF over GST control)","1.59 fold enrichment (6-mer frequency, TF over GST control)","1.47 fold enrichment (6-mer frequency, TF over GST control)"
AGTAAT,"1.05 fold enrichment (6-mer frequency, TF over GST control)","1.12 fold enrichment (6-mer frequency, TF over GST control)","1.3 fold enrichment (6-mer frequency, TF over GST control)","1.12 fold enrichment (6-mer frequency, TF over GST control)","1.1 fold enrichment (6-mer frequency, TF over GST control)","1.08 fold enrichment (6-mer frequency, TF over GST control)","1.24 fold enrichment (6-mer frequency, TF over GST control)","1.08 fold enrichment (6-mer frequency, TF over GST control)","1.61 fold enrichment (6-mer frequency, TF over GST control)","1.06 fold enrichment (6-mer frequency, TF over GST control)"
ACTCCT,"1.47 fold enrichment (6-mer frequency, TF over GST control)","1.38 fold enrichment (6-mer frequency, TF over GST control)","1.36 fold enrichment (6-mer frequency, TF over GST control)","1.54 fold enrichment (6-mer frequency, TF over GST control)","1.59 fold enrichment (6-mer frequency, TF over GST control)","1.54 fold enrichment (6-mer frequency, TF over GST control)","1.38 fold enrichment (6-mer frequency, TF over GST control)","1.3 fold enrichment (6-mer frequency, TF over GST control)","1.32 fold enrichment (6-mer frequency, TF over GST control)","1.41 fold enrichment (6-mer frequency, TF over GST control)"
GGAATT,"1.17 fold enrichment (6-mer frequency, TF over GST control)","1.21 fold enrichment (6-mer frequency, TF over GST control)","1.45 fold enrichment (6-mer frequency, TF over GST control)","1.11 fold enrichment (6-mer frequency, TF over GST control)","1.07 fold enrichment (6-mer frequency, TF over GST control)","1.1 fold enrichment (6-mer frequency, TF over GST control)","1.13 fold enrichment (6-mer frequency, TF over GST control)","1.12 fold enrichment (6-mer frequency, TF over GST control)","1.46 fold enrichment (6-mer frequency, TF over GST control)","1.18 fold enrichment (6-mer frequency, TF over GST control)"
TGATGA,"1.25 fold enrichment (6-mer frequency, TF over GST control)","1.32 fold enrichment (6-mer frequency, TF over GST control)","1.16 fold enrichment (6-mer frequency, TF over GST control)","1.14 fold enrichment (6-mer frequency, TF over GST control)","1.44 fold enrichment (6-mer frequency, TF over GST control)","1.46 fold enrichment (6-mer frequency, TF over GST control)","1.33 fold enrichment (6-mer frequency, TF over GST control)","1.4 fold enrichment (6-mer frequency, TF over GST control)","1.24 fold enrichment (6-mer frequency, TF over GST control)","1.27 fold enrichment (6-mer frequency, TF over GST control)"
TCTCAA,"1.25 fold enrichment (6-mer frequency, TF over GST control)","1.3 fold enrichment (6-mer frequency, TF over GST control)","1.33 fold enrichment (6-mer frequency, TF over GST control)","1.24 fold enrichment (6-mer frequency, TF over GST control)","1.35 fold enrichment (6-mer frequency, TF over GST control)","1.25 fold enrichment (6-mer frequency, TF over GST control)","1.34 fold enrichment (6-mer frequency, TF over GST control)","1.45 fold enrichment (6-mer frequency, TF over GST control)","1.39 fold enrichment (6-mer frequency, TF over GST control)","1.3 fold enrichment (6-mer frequency, TF over GST control)"
